# Measured values published in the supplement of paper PMC12067093, “Discovery and optimisation of a covalent ligand for TRIM25 and its application to targeted protein ubiquitination” (Chemical Science, 2025).
# The full data set covers some 21,000 targets. This sample favours those with the largest changes.
# Compound: CC1Cc2ccccc2N1C(=O)C1CCCN(C1)C(=O)CCl (mixture of isomers) [TRIM25 ligand 11 (diastereomer mixture)]
# Assay: probe-labelled cysteine peptide fold change vs DMSO (competition) (log2 fold change); higher = less target engagement (more negative = stronger competition)
# Settings: THP-1, incubation time: 4 h
# 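Note: competitive chemoproteomic profiling in live THP-1 cells with an iodoacetamide desthiobiotin (IA-DTB) probe, comparing probe-labelled peptide intensities in compound-treated cells against DMSO-treated controls.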
# UniProt Q9HAT2, sequence (Q9HAT2 whole entry): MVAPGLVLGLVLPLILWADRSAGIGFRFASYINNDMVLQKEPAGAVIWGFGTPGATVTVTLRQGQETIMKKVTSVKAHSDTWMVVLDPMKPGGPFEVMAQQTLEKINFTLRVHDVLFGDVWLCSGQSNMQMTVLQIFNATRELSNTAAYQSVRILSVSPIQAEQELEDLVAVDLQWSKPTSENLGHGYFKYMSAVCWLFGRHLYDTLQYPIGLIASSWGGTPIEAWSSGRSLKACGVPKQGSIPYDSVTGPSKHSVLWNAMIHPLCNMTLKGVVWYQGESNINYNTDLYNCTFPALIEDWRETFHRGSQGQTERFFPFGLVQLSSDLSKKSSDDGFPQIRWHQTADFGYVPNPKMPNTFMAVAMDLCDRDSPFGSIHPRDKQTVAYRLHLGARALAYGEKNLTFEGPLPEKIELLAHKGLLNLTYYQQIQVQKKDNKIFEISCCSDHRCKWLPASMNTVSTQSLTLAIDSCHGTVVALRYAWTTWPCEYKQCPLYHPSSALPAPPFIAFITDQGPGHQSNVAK
# UniProt Q15436, sequence (Q15436 whole entry, looked up): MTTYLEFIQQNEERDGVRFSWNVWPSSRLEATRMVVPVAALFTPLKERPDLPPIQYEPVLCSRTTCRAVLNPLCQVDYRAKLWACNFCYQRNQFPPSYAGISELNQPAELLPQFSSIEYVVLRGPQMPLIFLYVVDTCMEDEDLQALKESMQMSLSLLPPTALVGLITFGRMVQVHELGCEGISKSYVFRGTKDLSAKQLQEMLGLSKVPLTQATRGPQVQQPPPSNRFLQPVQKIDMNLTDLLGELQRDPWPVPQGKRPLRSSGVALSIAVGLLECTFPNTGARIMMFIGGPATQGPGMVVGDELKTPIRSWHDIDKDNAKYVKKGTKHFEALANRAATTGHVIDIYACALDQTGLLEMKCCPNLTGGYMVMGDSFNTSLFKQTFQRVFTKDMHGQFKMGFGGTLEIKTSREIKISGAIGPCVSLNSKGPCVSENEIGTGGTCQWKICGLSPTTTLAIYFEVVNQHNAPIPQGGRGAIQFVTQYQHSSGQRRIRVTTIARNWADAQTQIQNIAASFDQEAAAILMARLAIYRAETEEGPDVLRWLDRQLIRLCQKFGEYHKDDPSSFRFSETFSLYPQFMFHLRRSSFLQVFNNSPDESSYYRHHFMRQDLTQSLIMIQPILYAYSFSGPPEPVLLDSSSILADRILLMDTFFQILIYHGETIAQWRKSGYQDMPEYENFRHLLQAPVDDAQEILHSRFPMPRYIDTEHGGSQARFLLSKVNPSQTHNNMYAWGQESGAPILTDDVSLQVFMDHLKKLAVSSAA
# UniProt O95197, sequence (O95197 whole entry, looked up): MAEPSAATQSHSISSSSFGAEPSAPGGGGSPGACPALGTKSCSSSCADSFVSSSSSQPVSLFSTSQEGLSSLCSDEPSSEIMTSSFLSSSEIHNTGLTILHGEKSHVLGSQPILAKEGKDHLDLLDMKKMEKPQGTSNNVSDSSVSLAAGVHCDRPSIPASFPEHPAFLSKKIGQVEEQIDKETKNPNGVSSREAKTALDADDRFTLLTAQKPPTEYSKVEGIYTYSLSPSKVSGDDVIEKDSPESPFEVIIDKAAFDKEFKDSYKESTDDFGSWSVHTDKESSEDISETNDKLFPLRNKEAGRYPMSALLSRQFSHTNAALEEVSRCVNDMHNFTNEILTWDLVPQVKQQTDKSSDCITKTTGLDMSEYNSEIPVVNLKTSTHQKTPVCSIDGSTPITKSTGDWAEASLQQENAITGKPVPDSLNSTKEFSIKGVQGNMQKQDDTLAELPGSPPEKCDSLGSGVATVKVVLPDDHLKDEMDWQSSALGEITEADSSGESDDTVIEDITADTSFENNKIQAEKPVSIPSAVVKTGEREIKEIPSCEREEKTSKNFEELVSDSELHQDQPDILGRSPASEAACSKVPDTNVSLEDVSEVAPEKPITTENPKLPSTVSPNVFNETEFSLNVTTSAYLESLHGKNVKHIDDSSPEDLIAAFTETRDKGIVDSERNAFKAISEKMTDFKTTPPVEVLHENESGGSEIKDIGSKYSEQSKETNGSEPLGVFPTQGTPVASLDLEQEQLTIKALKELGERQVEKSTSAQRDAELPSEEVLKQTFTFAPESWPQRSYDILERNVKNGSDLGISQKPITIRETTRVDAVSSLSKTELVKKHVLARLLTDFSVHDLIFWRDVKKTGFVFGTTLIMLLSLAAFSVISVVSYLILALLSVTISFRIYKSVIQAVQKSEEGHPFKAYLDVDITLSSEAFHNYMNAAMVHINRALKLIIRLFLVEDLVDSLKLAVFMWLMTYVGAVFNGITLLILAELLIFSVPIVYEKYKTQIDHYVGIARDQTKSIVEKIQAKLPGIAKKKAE
# UniProt Q5VWQ0, sequence (Q5VWQ0 whole entry, looked up): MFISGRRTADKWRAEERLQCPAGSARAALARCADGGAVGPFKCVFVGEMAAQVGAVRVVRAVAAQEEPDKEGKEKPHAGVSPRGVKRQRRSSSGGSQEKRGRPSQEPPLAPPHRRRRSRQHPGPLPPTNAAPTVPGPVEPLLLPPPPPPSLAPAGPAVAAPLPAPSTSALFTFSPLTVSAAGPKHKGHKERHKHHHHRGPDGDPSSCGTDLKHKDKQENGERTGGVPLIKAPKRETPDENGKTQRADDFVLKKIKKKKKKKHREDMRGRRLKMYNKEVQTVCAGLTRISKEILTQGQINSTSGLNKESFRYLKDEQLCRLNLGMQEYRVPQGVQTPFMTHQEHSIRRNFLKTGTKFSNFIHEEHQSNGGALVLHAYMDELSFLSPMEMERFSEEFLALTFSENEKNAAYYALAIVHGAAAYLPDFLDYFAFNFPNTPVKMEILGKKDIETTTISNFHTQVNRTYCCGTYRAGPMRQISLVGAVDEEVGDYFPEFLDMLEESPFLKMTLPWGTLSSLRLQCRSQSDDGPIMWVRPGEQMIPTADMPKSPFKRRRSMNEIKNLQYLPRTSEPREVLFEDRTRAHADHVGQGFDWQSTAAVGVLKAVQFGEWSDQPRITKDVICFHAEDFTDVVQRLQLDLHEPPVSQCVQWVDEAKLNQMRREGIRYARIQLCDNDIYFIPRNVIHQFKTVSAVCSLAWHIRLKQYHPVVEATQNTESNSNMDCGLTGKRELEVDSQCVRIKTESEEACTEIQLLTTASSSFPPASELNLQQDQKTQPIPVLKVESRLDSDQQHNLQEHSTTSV
# UniProt Q00796, sequence (Q00796 whole entry, looked up): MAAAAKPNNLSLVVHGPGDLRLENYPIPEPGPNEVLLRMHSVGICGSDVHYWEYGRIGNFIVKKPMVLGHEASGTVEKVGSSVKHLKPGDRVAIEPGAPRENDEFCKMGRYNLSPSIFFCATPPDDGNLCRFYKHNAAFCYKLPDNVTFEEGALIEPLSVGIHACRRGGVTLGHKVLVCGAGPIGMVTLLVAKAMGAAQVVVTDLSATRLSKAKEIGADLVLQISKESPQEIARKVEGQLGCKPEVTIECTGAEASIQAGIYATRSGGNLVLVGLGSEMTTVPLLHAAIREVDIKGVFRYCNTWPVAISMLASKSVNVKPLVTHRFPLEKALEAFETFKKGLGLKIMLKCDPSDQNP
# UniProt Q9UBX3, sequence (Q9UBX3 whole entry, looked up): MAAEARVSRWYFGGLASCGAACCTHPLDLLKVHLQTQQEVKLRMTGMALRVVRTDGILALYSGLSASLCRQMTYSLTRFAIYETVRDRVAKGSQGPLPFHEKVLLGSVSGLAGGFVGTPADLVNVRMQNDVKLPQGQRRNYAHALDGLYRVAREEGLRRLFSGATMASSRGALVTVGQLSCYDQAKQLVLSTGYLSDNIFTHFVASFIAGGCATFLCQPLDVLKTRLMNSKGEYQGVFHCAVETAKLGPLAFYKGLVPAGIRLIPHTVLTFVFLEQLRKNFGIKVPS
# UniProt Q6IA17, sequence (Q6IA17 whole entry): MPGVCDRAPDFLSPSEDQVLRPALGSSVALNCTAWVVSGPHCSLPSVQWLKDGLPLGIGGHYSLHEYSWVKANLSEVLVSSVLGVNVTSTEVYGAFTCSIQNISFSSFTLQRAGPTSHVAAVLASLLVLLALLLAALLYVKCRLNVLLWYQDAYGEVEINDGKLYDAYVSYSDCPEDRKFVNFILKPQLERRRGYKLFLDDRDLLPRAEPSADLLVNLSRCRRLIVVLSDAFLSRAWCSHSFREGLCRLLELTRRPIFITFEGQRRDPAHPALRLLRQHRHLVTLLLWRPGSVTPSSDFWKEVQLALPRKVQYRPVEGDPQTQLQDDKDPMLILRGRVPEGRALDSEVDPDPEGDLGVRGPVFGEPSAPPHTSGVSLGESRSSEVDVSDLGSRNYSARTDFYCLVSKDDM
# UniProt Q5VZM2, sequence (Q5VZM2 whole entry, looked up): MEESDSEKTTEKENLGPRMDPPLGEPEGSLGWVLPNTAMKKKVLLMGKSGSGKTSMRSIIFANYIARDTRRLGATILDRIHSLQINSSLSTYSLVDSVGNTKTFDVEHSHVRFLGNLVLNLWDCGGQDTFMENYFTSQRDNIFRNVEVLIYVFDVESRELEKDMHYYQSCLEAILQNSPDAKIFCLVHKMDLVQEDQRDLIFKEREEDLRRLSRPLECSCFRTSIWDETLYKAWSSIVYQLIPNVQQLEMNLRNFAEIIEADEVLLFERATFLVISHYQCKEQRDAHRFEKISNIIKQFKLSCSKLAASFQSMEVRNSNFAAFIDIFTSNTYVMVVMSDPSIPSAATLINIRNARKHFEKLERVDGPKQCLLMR
# UniProt P05109, sequence (P05109 whole entry): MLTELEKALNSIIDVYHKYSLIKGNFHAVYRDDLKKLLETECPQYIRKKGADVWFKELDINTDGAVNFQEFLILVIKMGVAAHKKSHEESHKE
# UniProt P30626, sequence (P30626 whole entry, looked up): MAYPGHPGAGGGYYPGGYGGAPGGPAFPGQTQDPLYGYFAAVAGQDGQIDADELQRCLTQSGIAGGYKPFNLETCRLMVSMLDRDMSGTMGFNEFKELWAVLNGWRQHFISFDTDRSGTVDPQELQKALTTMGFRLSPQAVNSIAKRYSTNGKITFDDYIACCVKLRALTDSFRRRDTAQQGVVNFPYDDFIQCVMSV
Target,probe-labelled cysteine peptide fold change (10 µM),probe-labelled cysteine peptide fold change (50 µM)
SMS_P52788_256_TCGDVLDNLKGDCYQVLIEDCIPVLKR (UniProt P52788),-0.302,-0.139
RSBN1_Q5VWQ0_282_EVQTVCAGLTR (UniProt Q5VWQ0),0.00457,-0.119
SEC16A_O15027_1293_YWCDAEYDAYR (UniProt O15027),-0.117,-0.311
SAMD4B_Q5PRF9_20_GWNECEQTVALLSLLK<|>SAMD4A_Q9UPU9_20_GWNECEQTVALLSLLK (UniProt Q9UPU9+Q5PRF9),-0.204,0.121
SETX_Q7Z333_1416_CMPSEPETIK (UniProt Q7Z333),-0.13,-0.585
RPS6KA1_Q15418_432_ETIGVGSYSECKR (UniProt Q15418),0.185,-0.833
RTN3_O95197-3_42_SCSSSCAVHDLIFWR (UniProt O95197),-0.124,-0.737
SLC25A10_Q9UBX3_69_TDGILALYSGLSASLCR (UniProt Q9UBX3),0.0966,0.615
SIGIRR_Q6IA17_174_LYDAYVSYSDCPEDR (UniProt Q6IA17),0.24,-0.151
RUVBL2_Q9Y230_227_FVQCPDGELQK (UniProt Q9Y230),0.151,-0.0879
RRAGB_Q5VZM2_185_IFCLVHK (UniProt Q5VZM2),0.162,0.183
RSL1D1_O76021_96_SDSEDICLFTK (UniProt O76021),-0.0174,-0.141
SPCS2_Q15005_17+26_SGGSGGCSGAGGASNCGTGSGR (UniProt Q15005),-0.266,-0.603
SETX_Q7Z333_1398_AGSHTAQNSDIFVPESDRSDYNCTGGTEVLANSNR (UniProt Q7Z333),-0.136,-0.652
SEC23A_Q15436_88_LWACNFCYQR (UniProt Q15436),0.0643,0.249
SRI_P30626_75_CLTQSGIAGGYKPFNLETCR (UniProt P30626),0.0396,-0.0761
SMAD9_O15198_93_GLPHVIYCR<|>SMAD3_Q15796_89_GLPHVIYCR<|>SMAD2_Q99717_129_GLPHVIYCR (UniProt Q99717+Q15796+O15198),-0.076,-0.0521
S100A8_P05109_42_LLETECPQYIR (UniProt P05109),-0.0697,-0.229
SRGAP2_O75044_486_TDCSLAR (UniProt O75044),-0.0891,-0.197
SORD_Q00796_179_VLVCGAGPIGMVTLLVAK (UniProt Q00796),-0.904,-0.915
SIAE_Q9HAT2_367_MPNTFMAVAMDLCDRDSPFGSIHPR (UniProt Q9HAT2),-0.176,-0.565
SNX14_Q9Y5W7_593_IPVFCIDVER (UniProt Q9Y5W7),0.3,0.776
SHCBP1_Q8NEM2_591_VDLEELIECATGK (UniProt Q8NEM2),0.088,-0.228
